14-3-3 PPI: 14-3-3 gamma protein interaction modulation; P61981; inhibition, % at 40 µM; FP, 14-3-3gamma / TMR-pS259-Raf peptide binding; 0.19% of 160,000 active; in the data active means inhibition above about 30%;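 further: 0% = protein plus tracer without compound and 100% = blank with tracer alone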
Target sequence (P61981 whole entry, looked up): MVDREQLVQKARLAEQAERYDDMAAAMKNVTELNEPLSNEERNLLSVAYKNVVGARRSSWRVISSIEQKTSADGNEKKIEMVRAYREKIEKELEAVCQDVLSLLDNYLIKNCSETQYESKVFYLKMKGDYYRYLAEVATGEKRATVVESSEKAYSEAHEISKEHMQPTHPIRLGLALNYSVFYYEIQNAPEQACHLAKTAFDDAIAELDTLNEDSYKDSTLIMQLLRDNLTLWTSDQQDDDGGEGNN
The depositor's hits bear a star; ! = a repeat was not active. The entries come from a sample that favours hits as a whole.

SMILES	14-3-3 PPI
CSc1nnc2c(n1)OC(C1CC=C(C)CC1)Nc1ccccc1-2 (stereo not drawn)	37*!
CCN(C(=O)CN1C(=S)NC(C)(C)CC1C)c1ccc(C)c(C)c1 (stereo not drawn)	-5
Cc1ccc(Nc2ccc3c4c(cc(=O)n3C)-c3ccccc3C(=O)c24)cc1	-160
O=C(O)Cn1c2ccccc2c2nn3cc(-c4ccccc4)nc3nc21	119*
CS(=O)(=O)Nc1ccc(C2=NN(S(C)(=O)=O)C(c3ccccc3F)C2)cc1 (stereo not drawn)	-228
O=C(Nn1cnnc1)C(Sc1ccccc1)c1ccccc1 (stereo not drawn)	1
O=C(O)Cn1c(-c2ccccc2)nc2ccccc21	-2
CSc1nnc2c(n1)OC(c1ccncc1)Nc1ccccc1-2 (stereo not drawn)	-7
COC(=O)COc1ccc2c(=O)c(Oc3ccc(C)cc3)coc2c1	-31
Oc1ccc(Cl)cc1C=Nc1ccc(-c2nc3cc(Cl)ccc3o2)cc1	84*
CCCCCn1c(N)c(C#N)c2nc3ccccc3nc21	-7
CCN1CCN(CCC(=O)Nc2cc([N+](=O)[O-])ccc2OC)CC1	-3
O=C(O)CC(C(=O)OCC1CCCO1)N1CCOCC1 (stereo not drawn)	-6
Cc1onc(-c2ccccc2Cl)c1C(=O)Nc1cccc(C(=O)N(C)c2ccccc2)c1	1
Cc1ccccc1C(=O)Nc1ccccc1C(=O)Nc1ccccc1	35*
O=C(CCN1C(=O)c2ccccc2C1=O)NCc1ccncc1	-1
Nc1ccc(C(=O)Nc2ccc(N)cc2N)cc1	-33
Cc1ccc(OCCSc2nc3ccc(Br)cc3[nH]2)cc1C	-11
CCC(=O)N1CCc2cc(S(=O)(=O)N(CC)c3ccccc3)ccc21	-2
Cc1ccc(C2C3CN(C(C)C)CC=C3C(C#N)=C(N)C2(C#N)C#N)cc1 (stereo not drawn)	36*
C=CCSc1nnc2c(n1)OC(c1cccc(C)n1)Nc1ccccc1-2 (stereo not drawn)	-8
COc1ccc(-c2ccc3c(N)c(C(=O)Nc4ccc5c(c4)OCCO5)sc3n2)cc1	-3
CCC(=O)Nc1cccc(-c2cn3cccc(C)c3n2)c1	31*
Cc1ccc(S(=O)(=O)Nc2cc(C(=O)NCCc3ccccc3)ccc2N2CCCCC2)cc1	0
CCn1cc(C(=O)NCc2ccco2)c(=O)c2cc(S(=O)(=O)N3CCCCCC3)ccc21	-2
SMILES	14-3-3 PPI
CC(=O)N1c2ccc(S(=O)(=O)NCc3ccc(F)cc3)cc2CC1C (stereo not drawn)	-6
COc1ccc(OC)c(S(=O)(=O)Nc2ccc(C(C)=O)cc2)c1	-2
Cc1ccc2cc3cc(C(=O)N4CCC(N5CCCCC5)CC4)oc3nc2c1	-6
O=C(CCC1Nc2c3ccccc3nc(=S)n2C1=O)NCc1ccccc1Cl (stereo not drawn)	-4
O=C1CCCC2=C1C(c1ccc(OCc3ccc(C(=O)O)cc3)cc1)C1=C(CCCC1=O)O2	-2
CCOC(=O)c1sc(=S)n(-c2cccc([N+](=O)[O-])c2)c1N	1
O=C(Nc1cccc(N=Cc2c(O)ccc3cc([N+](=O)[O-])ccc23)c1)c1ccccc1	32*
CC1CC(C)CN(c2cc(NCCCC(=O)O)c3c4c(onc24)-c2ccccc2C3=O)C1 (stereo not drawn)	-13
COc1cccc(Oc2cc([N+](=O)[O-])cc3c2C(=O)Nc2ccccc2O3)c1	61*
O=C(CN1CCN(Cc2ccccc2Cl)C1=O)NCc1ccccn1	71*
O=C(CN1C(=O)c2ccccc2C1=O)NCc1ccccn1	14
Cc1ccc(C2CC(C(F)F)n3ncc(C(=O)N4CCCCC4)c3N2)cc1 (stereo not drawn)	-23
COc1ccc(Nc2cc(C)nc3c(C)cccc23)cc1	-6
Cc1ccccc1NC(=O)c1ccccc1C	-1
O=C(O)CC(C(=O)OC1CCCCC1)N1CCOCC1 (stereo not drawn)	3
Cc1ccc(S(=O)(=O)Nc2cc(C(=O)NCCc3ccccc3)ccc2N2CCCC2)cc1	-21
CCCCCSc1nnc2c(n1)OC(c1cccc(C)n1)Nc1ccccc1-2 (stereo not drawn)	36*
Cc1csc(NC(=O)CSc2nc(-c3cccs3)cc(-c3cccs3)c2C#N)n1	-26
COCCCNC(=O)c1cccn2c(=O)c3cc4ccccc4cc3nc12	-12
N#CC1=C(N)OC2=C(C(=O)CCC2)[C@]12C(=O)N(CC(N)=O)c1ccccc12	0
COc1ccc(-c2noc(CCC(=O)N3CCCC3)n2)cc1	-5
O=C1C(=O)N(CCN2CCOCC2)C(c2ccccc2)/C1=C(\O)c1ccc(Br)cc1 (stereo not drawn)	-7
CN(C(=O)c1ccc2c(c1)C(=O)c1ccccc1-2)c1ccc([N+](=O)[O-])cc1	-3
CCN1CCN(c2cc(C)c3cc(NC(=O)COc4ccc(Cl)cc4)ccc3n2)CC1	-24
CC1CCN(S(=O)(=O)c2ccc3c(c2)N(CC(=O)NCc2ccccc2)C(=O)CS3)CC1	-5
CCc1c(C)c(C#N)c2nc3ccccc3n2c1NC1CCCCC1	-2
CSc1nnc2c(n1)OC(c1ccccc1F)Nc1ccc(Br)cc1-2 (stereo not drawn)	-117
